From PubChem BioAssay (NCI)
The panel holds about 83,000 compounds, 20% with a hit somewhere; the sample as a whole holds those more often.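 Treatment: one concentration, 48 hours, 96-well format. Scoring: percent growth, with anything below 10 considered active.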 Active and inactive are the calls of the source.

These compounds were tested on OVCAR-8 ovarian (assay: NCI-60 one-dose screen, 48 h (100 = growth as untreated, 0 = no growth, -100 = all killed)). Conditions: 10 µM unless noted.
Experimental: Growth inhibition of the OVCAR-8 human tumor cell line is measured as a screen for anti-cancer activity. Cells are grown in 96 well plates and exposed to the test compound for 48 hours. Compounds are tested at a single concentration, which is 10^-5 M for most compounds. The reported endpoint is percent growth (GI% or GIPRCNT), where numbers from 0 - 100% represent growth inhibition, and numbers from -100% - 0 represent cell death. For example, a value of 40 represents 60% growth inhibition. A value of 0 means no net growth occurred over the course of the experiment. A value of -40 indicates 40% of cells at the beginning of the experiment died by the end of the experiment. A value of -100 means all cells are dead at the end of the experiment.
NCI-60 Human Tumor Cell Lines Screen was performed using the standard one-dose NCI protocol, which is described in more detail at https://dtp.cancer.gov/discovery_development/nci-60/default.htm.
Compounds with GIPRCNT values below 10 were considered active. Activity score was based on GIPRCNT using the following formula: […]
Score is 0 for GIPRCNT values of 100 or above, 50 for GIPRCNT values of 0, and 100 for GIPRCNT values of -100.

SMILES	growth
CC(=O)O[C@H]1C(=O)[C@@]2(C)[C@H]([C@H](OC(=O)c3ccccc3)[C@]3(O)C[C@H](OC(=O)[C@H](OC(=O)CCC(=O)OC4CCC(S/N=C(N)/N=C(\N)N(C)C)CC4)[C@@H](NC(=O)c4ccccc4)c4ccccc4)C(C)=C1C3(C)C)[C@]1(OC(C)=O)CO[C@@H]1C[C@@H]2O (stereo not given in full)	21.8% (inactive)
COc1ccc(-c2nc3cc(C(=O)Nc4cc(OC)c(OC)c(OC)c4)ccc3n2C2CCCCC2)cc1	96.6% (inactive)
COc1cc(C)c(C2C(C#N)=C(N)Oc3n[nH]c(-c4cccs4)c32)cc1C(C)C (stereo not given)	89.1% (inactive)
COc1ccc(C(=O)COc2ccc(/C=C3\Oc4ccc(OC)cc4C3=O)cc2)cc1	88% (inactive)
O=C(COc1ccc(/C=C2\CSc3ccccc3C2=O)cc1)Nc1nccs1	79.4% (inactive)
Cn1ccnc1C(=O)/C=C/c1ccccc1	20.9% (inactive)
C[n+]1ccccc1/C=C/c1ccc2cccc(O)c2n1	100% (inactive)
COc1ccc(Nc2cc(C)nc(N3CCN(c4ccnc5cc(Cl)ccc45)CC3)n2)cc1	53.6% (inactive)
Cc1cc(N2CCCCCC2)nc(NC2CCCC(Nc3ccnc4cc(Cl)ccc34)C2)n1 (stereo not given)	-85.3% (active)
COc1ccc(N=Nc2nccs2)c(O)c1	20.2% (inactive)
CC[C@]1(O)C[C@@H]2CN(CCc3c([nH]c4ccccc34)[C@@](C(=O)OC)(c3cc4c(cc3OC)N(C)[C@H]3[C@@](O)(C(N)=O)[C@H](O)[C@]5(CC)[C@@H]6C[C@@H]6CN6CC[C@]43[C@@H]65)C2)C1	15.9% (inactive)
O=C1c2ccccc2C(=O)c2c1ccc1[nH]c(-c3cccs3)nc21	81.5% (inactive)
CC(C)(C)N1CCC1CN (stereo not given)	97.5% (inactive)
CC1=CC(C)(C)Nc2ccc(Cc3ccc4c(c3)C(C)=CC(C)(C)N4)cc21	96.9% (inactive)
COC(=O)[C@@H]1CCCN1C(=O)[C@@H]1CCCN1C(=O)[C@H](Cc1ccccc1)NC(=S)Nc1cc(C(F)(F)F)cc(C(F)(F)F)c1	41.6% (inactive)
O=C1C=C(OCC=C(Cl)Cl)C(=O)c2ccccc21	71.5% (inactive)
CC[C@H]1OC(=O)[C@H](C)[C@@H](O[C@H]2C[C@@](C)(OC)[C@@H](O)[C@H](C)O2)[C@H](C)[C@@H](O[C@@H]2O[C@H](C)C[C@H](N(C)C)[C@H]2O)[C@](C)(O)C[C@H](C)CN(C)[C@H](C)[C@@H](O)[C@]1(C)O	115% (inactive)
CSc1ccc(SC2c3ccc(C)cc3Oc3nc(N)c(C#N)c(N)c32)cc1 (stereo not given)	-92% (active)
CCCCN(CCCC)CCCn1c(-c2ccccc2)ccc1-c1ccccc1	82.4% (inactive)
Cc1cc(C)nc(SC2=C(Nc3ccc(C)c(Cl)c3)C(=O)N(Cc3ccccc3)C2=O)n1	45.3% [30 µM] (inactive)

SMILES	growth
COc1ccc(NC(=O)c2ccc(/C=C/C(=O)c3ncc[nH]3)cc2)cc1	64.7% (inactive)
CCOc1cc2c(cc1OCC)C(c1cc(OC)c(O)cc1Cl)NCC2 (stereo not given)	90.8% (inactive)
COc1ccc(-n2nc(C)c3c(Nc4ccc(NC(=O)Nc5cccc(C(F)(F)F)c5)cc4)ncnc32)cc1	2.63% (active)
COc1cc2c(cc1O)CC[C@@H]1[C@@H]2CC[C@]2(C)[C@@H](OCCN(C)C)CC[C@@H]12	65.6% (inactive)
N#Cc1c(N)n(CCNC(=O)c2ccccc2)c2nc3ccccc3nc12	102% (inactive)
CCOC(=O)n1cc(-c2nonc2-c2cn(C)c3ncccc23)c2cc(F)ccc21	84.5% (inactive)
C=CC(=O)Nc1cccc(-c2nc(SC)nc(Nc3cccc(OC)c3)c2C#N)c1	42% (inactive)
COc1ccc(SC2c3ccc(C)cc3Oc3nc(N)c(C#N)c(N)c32)cc1 (stereo not given)	-89.1% (active)
Cc1ccc(/C=C2\SC(=S)N(CC(=O)NCCCN3CCOCC3)C2=O)cc1	96.4% (inactive)
CC(=O)O[C@H]1CC[C@]2(C)[C@H]3CC=C4[C@@H]5CC(C)(C)CC[C@]5(C(=O)NCCNCCNCCN)CC[C@@]4(C)[C@]3(C)CC[C@H]2C1(C)C	-0.659% (active)
CN1CCN(CCCOc2cccc3nc(Nc4ccc(Cl)c(F)c4)ccc23)CC1	85% (inactive)
CCCCn1cnc2c(Sc3c([N+](=O)[O-])ncn3C)nc(N)nc21	91.4% (inactive)
O=C(/C=C/C=C/c1ccc2c(c1)OCO2)N/N=C\c1ccc(O)cc1O	22.8% (inactive)
O=C1c2ccccc2C(=O)c2c(N=Nc3[nH]c(=S)[nH]c3O)cccc21	30.3% (inactive)
N#Cc1nnn(-c2ccc(S(N)(=O)=O)cc2)c1NC(=O)CCl	101% (inactive)
Cc1nn(-c2ccc(F)cc2)c2ncnc(Oc3ccc(NC(=O)Nc4ccc(Cl)c(C(F)(F)F)c4)cc3)c12	96.5% (inactive)
Cc1ccc2c(c1)C(=O)/C(=C/c1cccc(OCC(=O)c3ccc(Cl)cc3)c1)CS2	69.7% (inactive)
N#CCCN=Nc1c(O)[nH]c2ccc([N+](=O)[O-])cc12	102% (inactive)
Clc1ccc2c(NCCCCNc3nc(N4CCCCC4)nc4ccccc34)ccnc2c1	11.7% (inactive)
Cc1c(/C=C/[N+](=O)[O-])ccc2c1[nH]c1ccccc12	94.1% (inactive)
